TEAD-YAP inh: TEAD-YAP interaction inhibition; HEK-TIYL cells, TEAD-Gal4/YAP UAS-luciferase luminescence; inhibition, % at 9.12 µM; 640,000 compounds, 1.4% hits; in the data active means inhibition above about 32%;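 further: 0% = median of test compound wells and 100% = reference inhibitor wells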
MITF inh: inhibitors of human MITF; inhibition, % at 2.6 µM; AlphaScreen MITF homodimerization, bead proximity signal; AID 1259374; O75030; 650,000 compounds, 0.91% hits; in the data active means inhibition above about 50%;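 further: 0% = vehicle wells with protein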
Target sequence (O75030 whole entry, looked up): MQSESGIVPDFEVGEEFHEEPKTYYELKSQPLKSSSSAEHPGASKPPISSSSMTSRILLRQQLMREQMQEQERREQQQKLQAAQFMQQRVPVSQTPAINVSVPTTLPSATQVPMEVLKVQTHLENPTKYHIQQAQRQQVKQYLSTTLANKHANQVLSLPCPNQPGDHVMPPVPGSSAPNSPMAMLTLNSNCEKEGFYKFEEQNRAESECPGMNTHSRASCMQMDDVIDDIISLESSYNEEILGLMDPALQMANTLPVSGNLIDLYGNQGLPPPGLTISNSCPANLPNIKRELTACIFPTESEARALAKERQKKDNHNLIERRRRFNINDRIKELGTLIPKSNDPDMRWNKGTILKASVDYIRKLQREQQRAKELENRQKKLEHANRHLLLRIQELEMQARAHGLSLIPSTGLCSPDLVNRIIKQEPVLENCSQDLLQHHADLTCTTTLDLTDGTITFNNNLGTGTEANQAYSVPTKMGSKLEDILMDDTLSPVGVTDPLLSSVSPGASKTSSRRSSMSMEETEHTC
GPR151 ag: human GPR151 activation. Q8TDV0. PathHunter beta-arrestin GPR151 cells, luminescence. activation, % at 11.2 µM. 650,000 compounds, 1% hits; in the data active means activation above about 4.9%;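 further: 0% = median of compound wells and 100% = cells with positive control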
FBW7 activator: activators of human E3 ligase FBW7 | AlphaScreen FBW7–phospho-cyclin E peptide binding, activator screen | AID 1259310 | normalized activity (activation), % at 26.1 µM | 650,000 compounds, 0.13% hits | Q969H0; in the data active means normalized activity above about 1.9%;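 further: purified mutant Fbw7 with reduced substrate affinity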
An asterisk follows results filed as active. Sampled rows, rich in hits. Any-hit rate of the full collection: about 3.5%.

`CCOC(=O)N1CCc2c(sc(NC(=O)c3cc(Cl)sc3Cl)c2C#N)C1` gave TEAD-YAP inh 32.4*, MITF inh -6.0, GPR151 ag -0.8 and FBW7 activator -0.1.
Screening CCOC(=O)C1=C(C)NC(SC)=C(C#N)C1CC(C)C (stereo not drawn) returned TEAD-YAP inh 38.1*, MITF inh 2.1, GPR151 ag -0.2 and FBW7 activator 0.1.
Screening O=C(NCCC12CC3CC(CC(C3)C1)C2)c1cc([N+](=O)[O-])ccc1Cl returned TEAD-YAP inh 46.3*, MITF inh 8.2, GPR151 ag -0.7 and FBW7 activator -0.1.
`COc1ccc(N=CC2=C(O)c3ccccc3C2=O)cc1` gave TEAD-YAP inh 42.7*, MITF inh 14.6, GPR151 ag -3.5 and FBW7 activator 0.0.
`COc1cc(Cn2c(-c3nonc3N)nc3ccccc32)ccc1C` gave TEAD-YAP inh 51.1*, MITF inh 2.0, GPR151 ag -0.7 and FBW7 activator -0.2.
CCCCN(C)c1nnc(NC(=O)Nc2ccccc2OC)s1 was read as TEAD-YAP inh -13.8, MITF inh 1.5, GPR151 ag 0.9 and FBW7 activator 0.0.
CNC(=O)/C(=C\c1ccc([N+](=O)[O-])cc1)NC(=O)c1ccco1 was read as TEAD-YAP inh 2.7, MITF inh 9.3, GPR151 ag 0.2 and FBW7 activator 0.0.
For Cc1ccc(C(=O)Nc2cnc3ccccc3c2)cc1I the results were TEAD-YAP inh -27.9, MITF inh 3.2, GPR151 ag -0.4 and FBW7 activator 0.1.
`COc1cccc(-c2cc(C(=O)N3CCCC3)no2)c1` gave TEAD-YAP inh 37.8*, MITF inh 10.1, GPR151 ag -3.8 and FBW7 activator 0.1.
Screening COc1cc(COc2ccc3c(C)cc(=O)oc3c2)cc(OC)c1OC returned TEAD-YAP inh 55.5*, MITF inh -8.0, GPR151 ag 2.4 and FBW7 activator 0.1.
Screening CCOC(=O)c1ccccc1NC(=O)CN(c1ccc(OC)c(Cl)c1)S(C)(=O)=O returned TEAD-YAP inh -3.0, MITF inh 13.1, GPR151 ag -0.4 and FBW7 activator 0.1.
Screening CC(C)(C)C(=O)Nc1ccc(C(=O)Nc2cccc(O)c2)cc1 returned TEAD-YAP inh 63.8*, MITF inh 7.5, GPR151 ag -1.7 and FBW7 activator 0.1.
For O=C(Nc1onc2c1CCCC2)c1ccc2c(c1)OCCO2 the results were TEAD-YAP inh 90.9*, MITF inh -5.6, GPR151 ag -9.0 and FBW7 activator -0.1.
For C(=N\n1cnnc1)/c1cccc(OCc2cccc3ccccc23)c1 the results were TEAD-YAP inh 50.4*, MITF inh 17.3, GPR151 ag -1.0 and FBW7 activator -0.1.
Screening Cn1c(C(=O)O)c(CC(=O)Nc2ccc3c(c2)OCCO3)c2ccccc21 returned TEAD-YAP inh 35.4*, MITF inh 21.2, GPR151 ag -0.7 and FBW7 activator 0.0.
Screening Cc1ccc(-c2cc(C(=O)N/N=C/c3cc(Br)ccc3O)n[nH]2)o1 returned TEAD-YAP inh 44.6*, MITF inh 27.0, GPR151 ag 2.4 and FBW7 activator -0.2.
For CN1CCN(c2ccc(CNS(=O)(=O)Cc3cccc(C(F)(F)F)c3)cc2)CC1 the results were TEAD-YAP inh 38.2*, MITF inh 4.5, GPR151 ag 0.1 and FBW7 activator -0.2.
COc1c(Cl)cc(Cl)cc1C(Nc1ccc([N+](=O)[O-])cc1)P(=O)(OC)OC (stereo not drawn) was read as TEAD-YAP inh 12.4, MITF inh 20.6, GPR151 ag 1.2 and FBW7 activator 1.0.
COc1cccc(N/C(N)=N/c2nc(C)cc(C)n2)c1 was read as TEAD-YAP inh 53.3*, MITF inh -22.2, GPR151 ag 1.4 and FBW7 activator -0.2.
CCOc1ccc(CN(CCc2ccc3c(c2)OCO3)Cc2cc(OC)c(OC)cc2OC)cc1 was read as TEAD-YAP inh -2.5, MITF inh 45.1, GPR151 ag -0.1 and FBW7 activator -0.2.
`CCNc1cc(N(CC)CCO)c2noc3c2c1C(=O)c1ccccc1-3` gave TEAD-YAP inh 7.4, MITF inh 46.9, GPR151 ag -1.6 and FBW7 activator -1.2.
For Cc1ccc(C)c(NC(=O)C23CCC(C)(C(=O)C2=O)C3(C)C)c1 (stereo not drawn) the results were TEAD-YAP inh -2.9, MITF inh 1.0, GPR151 ag 2.9 and FBW7 activator 0.0.
Screening CC1=C(C#N)C(=O)N(C)C(=O)/C1=C\c1ccc(-c2ccc(C(=O)O)cc2)o1 returned TEAD-YAP inh 1.4, MITF inh -4.4, GPR151 ag -1.1 and FBW7 activator -0.2.
Oc1ccc(CCNc2ccnc(Nc3ccc(C(F)(F)F)cc3)n2)cc1 was read as TEAD-YAP inh 1.2, MITF inh -7.3, GPR151 ag 2.0 and FBW7 activator -0.2.
`COc1cc(OC)c(CN2CCC(N3CCCCC3)CC2)cc1Br` gave TEAD-YAP inh 0.8, MITF inh 12.0, GPR151 ag -0.5 and FBW7 activator 0.2.
For c1ccc(-c2csc(N3CCCCC3)n2)cc1 the results were TEAD-YAP inh -24.9, MITF inh -5.6, GPR151 ag 2.4 and FBW7 activator -0.1.
For CCOC(=O)c1ccc(Nc2ccc3nonc3c2[N+](=O)[O-])cc1 the results were TEAD-YAP inh 7.3, MITF inh 4.5, GPR151 ag 0.7 and FBW7 activator 0.1.
Screening CCCNC(=O)c1csc(Nc2nccc3ccccc23)n1 returned TEAD-YAP inh -2.1, MITF inh -2.3, GPR151 ag -0.1 and FBW7 activator 0.0.
For CNC(=O)c1cc(F)ccc1Nc1cc(Nc2ccc(N3CCCC3=O)cc2)ncc1C(F)(F)F the results were TEAD-YAP inh 31.5, MITF inh -7.2, GPR151 ag 0.5 and FBW7 activator -0.2.
CC1CCc2cc(F)cc3c(O)c(C(=O)Nc4ccccn4)c(=O)n1c23 (stereo not drawn) was read as TEAD-YAP inh 10.2, MITF inh 7.7, GPR151 ag 0.2 and FBW7 activator 2.0*.
For CC(=O)Nc1ccc(/C=C2\CCc3ccccc3C2=O)cc1 the results were TEAD-YAP inh 69.7*, MITF inh 5.8, GPR151 ag 0.4 and FBW7 activator -0.1.
For CCN1C=C/C(=C/C=c2/s/c(=C\c3sc(-c4ccccc4)c(-c4ccccc4)[n+]3CC)n(CC)c2=O)c2ccccc21 the results were TEAD-YAP inh 7.6, MITF inh -58.4, GPR151 ag -1.0 and FBW7 activator 2.0*.
For CN(C(=O)c1cc(-c2cccc(O)c2)on1)c1ccccc1 the results were TEAD-YAP inh 48.5*, MITF inh -11.7, GPR151 ag -0.1 and FBW7 activator 0.0.
`Cc1cccc(N(C)S(=O)(=O)c2ccc3c(c2)oc(=O)n3C)c1` gave TEAD-YAP inh 46.1*, MITF inh 13.0, GPR151 ag -0.6 and FBW7 activator 0.0.
C/C(N)=C(/C#N)C(=O)COC(=O)C12CC3CC(C1)CC(c1ccccc1)(C3)C2 was read as TEAD-YAP inh 8.6, MITF inh 1.6, GPR151 ag -0.4 and FBW7 activator 0.6.
For CC[n+]1ccc(/C=C2\C=Cc3ccccc3N2C)cc1 the results were TEAD-YAP inh 85.4*, MITF inh 2.3, GPR151 ag 0.2 and FBW7 activator -0.1.

High-throughput results as filed in PubChem.
